Values without a mark were called inactive.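 The calls were made as follows: active = AUC reduced over 20% with Padj below 0.05 in at least 2 of 3 replicates; inactive = otherwise.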
Experiments:
Roseburia intestinalis = experiment: growth AUC relative to DMSO control (median of replicates) (fraction); higher = more growth (less inhibition), active = hit call of the paper; details: 20 µM; 24 h
Procedure, shortened: (§1)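 Three biological replicates, each grown on a separate day, were combined as a median for every value. In each, a gut bacterial monoculture in mGAM started at OD600 0.05 and grew anaerobically at 37 °C with 20 µM compound (1% DMSO), with OD600 read hourly over 24 h. Area under the growth curve was normalised against the plate median of solvent-only wells, or against row and column medians on the industrial chemical plate, after the minimum OD was set to 0.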

Streptococcus salivarius = experiment: as above; details: 20 µM; 24 h
Procedure, shortened: as §1

SMILES | growth AUC (Roseburia intestinalis) | growth AUC (Streptococcus salivarius)
CCCCN(C)C(=O)Nc1ccc(Cl)c(Cl)c1 | 0.956 | 0.971
COC(=O)c1ccc(CNS(C)(=O)=O)cc1S(=O)(=O)NC(=O)Nc1nc(OC)cc(OC)n1 | 0.973 | 1.07
O=[N+]([O-])c1ccc(O)cc1 | 1.14 | 1
Br[C@@H]1CC[C@@H](Br)[C@@H](Br)CC[C@@H](Br)[C@@H](Br)CC[C@H]1Br | 1 | 0.521 (active)
Cc1cccc(C)c1N(CCSCC(O)C(=O)[O-])C(=O)CO.[Na+] (stereo not drawn) | 1.02 | 0.97
COC(=O)Nc1ccc(Cl)c(Cl)c1 | 1 | 0.918
CCSc1nc(NC(C)C)nc(NC(C)C)n1 | 0.96 | 0.999
O=S(=O)(Oc1ccc(Cl)cc1Cl)c1ccccc1 | 0.974 | 1.03
CCCCCCCCSCCO | 0.944 | 0.959
CN(C(=O)NC(C)(C)c1ccccc1)c1ccccc1 | 1.02 | 0.933
COC(=O)[C@@H](C)Oc1ccc(Oc2ncc(C(F)(F)F)cc2Cl)cc1 | 1 | 0.984
CCCCCCC(C)OC(=O)COc1nc(F)c(Cl)c(N)c1Cl (stereo not drawn) | 0.967 | 0.966
CC(C)CCCCCCc1ccc(O)cc1 | 0.958 | 0.965
O=C(Nc1ccc(F)cc1)c1cccc(Oc2cccc(C(F)(F)F)c2)n1 | 0.918 | 0.956
COC(=O)c1c(Cl)nn(C)c1S(=O)(=O)NC(=O)Nc1nc(OC)cc(OC)n1 | 1.04 | 1.05
Cc1ccc(C(C)NC(=O)[C@@H](NC(=O)OC(C)C)C(C)C)cc1 (stereo partly drawn) | 0.956 | 0.963
CCC(C)Nc1nc(N)nc(Cl)n1 (stereo not drawn) | 0.998 | 0.987
O=S(Cc1ccc(Cl)cc1)c1ccc(Cl)cc1 (stereo not drawn) | 1.01 | 0.984
O=[N+](Nc1ccccc1)c1ccccc1 | 0.944 | 1.06
